In PubChem BioAssay:
The source made the active and inactive calls.

Key:
Albumin (Bos taurus) = Albumin (Bos taurus) (UniProt P02769); assay: compounds binding labelled BSA control protein – biochemical, small-molecule microarray, Alexa647 label, 635/667 nm fluorescence, artefact control for SMM control protein annotation, profiling panel (AID 1118); conditions: BSA-A647 binding, fluorescence 635 nm, higher = more signal;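 also: score merges 667 nm emission intensity and signal-to-noise per printed compound spot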
[1] = probe aXIP binding to arrayed compounds – biochemical, NeuroSMM set, 635/667 nm fluorescence, primary screen (AID 1119); conditions: small-molecule microarray, higher = more signal, called active from +8 up or from −8 down;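 also: probe is the protein aXip251-270 applied at 1 µg/mL to compound-printed slides; binding of probe to printed compounds measured as 667 nm fluorescence plus signal to noise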
[2] = probe aNOTCH3 binding on compound microarray – biochemical, small-molecule microarray, 635/667 nm fluorescence, primary screen (AID 1120); conditions: higher = more signal;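 also: probe is a biotin-tagged antibody raised against NOTCH3 rather than NOTCH3 protein; score merges spot fluorescence near 667 nm with spot signal to noise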
[3] = probe aNOTCH2 binding on compound microarray – biochemical, small-molecule microarray, 635/667 nm fluorescence, primary screen (AID 1121); conditions: higher = more signal;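 also: score merges feature fluorescence read at 667 nm with its signal to noise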
[4] = molecular target: Carbonic anhydrase 2 (Homo sapiens) (UniProt P00918); assay: compounds binding carbonic anhydrase 2 – biochemical, small-molecule microarray, Alexa647-labelled CAII, profiling panel (AID 1122); conditions: CAII-A647 binding fluorescence, higher = more signal
[5] = COS7 lysate on small-molecule microarray, probe aHis, 635 nm (AID 1123); conditions: COS7 cell lysate, fluorescence, higher = more signal;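 also: z-score combines 667nm fluorescence intensity with signal-to-noise per printed compound spot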
[6] = probe aLAP1 signal on lysate-treated microarray – cell lysate, small-molecule microarray, COS7 lysate, primary screen (AID 1124); conditions: probe aLAP1, fluorescence, higher = more signal;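 also: lysate comes from COS7 cells expressing LAP1 and is applied at 0.3 µg/mL; score merges spot fluorescence near 667 nm with signal-to-noise over triplicate slides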
Sam68 (KHDRBS1) = assay: compounds binding KHDRBS1 protein – biochemical, small-molecule microarray, 635 nm fluorescence, primary screen (AID 1125); conditions: higher = more signal;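 also: score merges 667 nm channel intensity with signal to noise over triplicate slides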
[7] = system: Chordin-like protein 2 (CHRDL2); assay: compounds binding chordin-like 2 – biochemical, small-molecule microarray, 635 nm fluorescence, primary screen (AID 1126); conditions: fluorescence 635 nm, higher = more signal;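 also: printed compound slides probed with Chrdl2 protein at 4 µg/mL for 1 h at 4 C; score merges 667 nm emission intensity with signal to noise over three replicate slides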
[8] = molecular target: Concanavalin-A (Canavalia ensiformis) (UniProt P02866); assay: compounds binding concanavalin A lectin – biochemical, small-molecule microarray, Alexa647 label, 635 nm, artefact control for SMM control protein annotation, primary screen (AID 1127); conditions: ConA-A647 binding fluorescence, higher = more signal;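 also: z combines 667 nm emission intensity with signal-to-noise across three replicate slides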
Concanavalin-A (Canavalia ensiformis), sequence (P02866 whole entry, looked up): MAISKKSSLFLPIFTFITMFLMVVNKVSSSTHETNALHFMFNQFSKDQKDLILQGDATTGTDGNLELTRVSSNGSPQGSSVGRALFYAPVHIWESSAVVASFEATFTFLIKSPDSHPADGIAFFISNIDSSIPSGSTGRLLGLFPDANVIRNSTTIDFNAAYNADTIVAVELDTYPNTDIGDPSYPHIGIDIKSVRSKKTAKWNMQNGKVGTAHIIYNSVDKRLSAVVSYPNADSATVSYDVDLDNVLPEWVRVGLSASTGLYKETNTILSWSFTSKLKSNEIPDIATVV

Albumin (Bos taurus), sequence (P02769 whole entry, looked up): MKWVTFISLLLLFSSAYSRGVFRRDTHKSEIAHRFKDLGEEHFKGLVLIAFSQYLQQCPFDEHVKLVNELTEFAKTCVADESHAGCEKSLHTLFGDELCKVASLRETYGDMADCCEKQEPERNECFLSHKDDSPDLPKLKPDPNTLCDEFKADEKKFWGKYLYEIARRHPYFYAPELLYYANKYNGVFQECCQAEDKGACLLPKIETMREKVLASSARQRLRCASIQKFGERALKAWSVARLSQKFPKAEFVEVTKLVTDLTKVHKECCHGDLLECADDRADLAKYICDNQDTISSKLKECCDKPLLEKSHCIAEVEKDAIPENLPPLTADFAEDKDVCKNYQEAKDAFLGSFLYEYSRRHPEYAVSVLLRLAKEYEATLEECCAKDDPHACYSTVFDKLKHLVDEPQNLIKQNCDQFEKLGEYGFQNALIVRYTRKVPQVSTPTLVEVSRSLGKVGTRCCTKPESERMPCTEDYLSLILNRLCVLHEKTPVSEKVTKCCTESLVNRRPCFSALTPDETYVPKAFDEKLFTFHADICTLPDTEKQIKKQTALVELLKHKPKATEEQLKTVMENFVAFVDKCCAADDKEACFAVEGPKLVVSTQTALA

Row | Compound | composite z-score (Albumin (Bos taurus)) | composite Z-score [1] | composite z-score [2] | composite z-score [3] | composite z-score [4] | composite z-score [5] | composite z-score [6] | composite z-score (Sam68 (KHDRBS1)) | composite z-score [7] | composite z-score [8]
1 | C=CCNC(=O)[C@@H]1[C@H]2C(=O)O[C@H](c3ccccc3)[C@H](c3ccccc3)N2[C@H](c2ccc(OCCO)cc2)[C@@]12C(=O)N(C(=O)OCCOC)c1ccc(C#Cc3ccc(OC)cc3)cc12 | 0.645 | -0.116 (inactive) | 0.182 | -0.151 | 0.402 | 1.39 | 0.78 | 1.3 | 0.151 | 1.14
2 | C=CCNC(=O)[C@@H]1[C@H]2C(=O)O[C@H](c3ccccc3)[C@H](c3ccccc3)N2[C@H](c2ccccc2OCCO)[C@@]12C(=O)N(C(=O)OCCOC)c1ccc(C#CC3(O)CCCCCC3)cc12 | 0.351 | 0.0141 (inactive) | 0.11 | -0.0708 | 0.354 | 2.15 | 0.618 | 1.29 | 0.755 | 1.07
3 | C=CC[C@@H](OC(=O)Nc1ccc(SC)cc1)c1ccc(O)c(F)c1 | -0.102 | 0.452 (inactive) | -0.0647 | -0.114 | 0.643 | 0.527 | 0.341 | 0.152 | 0.268 | -0.0538
4 | COC(=O)C(CC#Cc1ccc2c(c1)[C@]1(C(=O)N2)[C@H](c2ccc(O)cc2)N2[C@H](c3ccccc3)[C@H](c3ccccc3)OC(=O)[C@H]2[C@@H]1C(=O)NC[C@H](O)c1ccccc1)C(=O)OC | 0.0841 | 0.564 (inactive) | 0.0948 | -0.0956 | 0.553 | 1.22 | 1.2 | 1.24 | 0.294 | 0.517
5 | CC(C)C(CO)N1C(=O)[C@@H]2C3C(=O)OCCC/C=C\[C@H]3OC23C=CCN(c2ccc4ccccc4c2)C(=O)[C@@H]13 (stereo not given in full) | 0.974 | 0.503 (inactive) | -0.0716 | -0.156 | 0.941 | -0.201 | -0.18 | -1.02 | -1.28 | -0.612
6 | COCCOC(=O)N1C(=O)[C@@]2(c3ccccc31)[C@H](c1ccc(O)cc1)N1[C@H](c3ccccc3)[C@H](c3ccccc3)OC(=O)[C@H]1[C@@H]2C(=O)N1CCN(c2ncccn2)CC1 | 0.397 | 0.0692 (inactive) | -0.0014 | 0.0456 | 0.202 | 1.83 | 1.03 | 1.2 | 0.375 | 0.928
7 | CC(C)[Si]1(C(C)C)OCc2cc(-c3ccc(-c4ccc(Cl)c(Cl)c4)o3)nc(-c3ccccc3)c21 | 0.566 | 0.131 (inactive) | -0.235 | -0.234 | -0.895 | -0.77 | -0.714 | -1.53 | -0.541 | -0.746
8 | CCCCCCCCCC(O)C1C=CC2C(=O)N(c3ccccc3)C(=O)C2N1Nc1cc(OC)c(OC)c(OC)c1 (stereo not given) | 0.168 | 0.182 (inactive) | -0.0751 | -0.14 | 0.528 | 2.25 | -0.354 | 0.683 | -0.919 | 0.932
9 | CCOC(=O)C[C@H]1[C@H](OC(=O)c2ccccc2-c2ccccc2)[C@@H](NC(=O)c2ccc3ccccc3n2)c2cc(OCCCO)ccc2N1C(=O)Cc1ccc(OC)cc1 | 0.505 | -0.891 (inactive) | 0.033 | -0.106 | 0.105 | 0.428 | 0.134 | 0.368 | 0.456 | 0.0562
10 | CCCN1C(=O)[C@@]2(Cc3ccccc31)N=C(c1ccc(OCCCO)cc1)O[C@H]2c1ccccc1 | -0.324 | 0.953 (inactive) | 0.0916 | 0.0118 | 0.523 | 1.88 | 0.587 | 1.31 | 0.201 | 1.13
11 | Cn1cccc1C(O)C1C=CC2C(=O)N(c3ccccc3)C(=O)C2N1Nc1ccccc1 (stereo not given) | 0.857 | 0.581 (inactive) | 0.346 | 0.2 | 0.805 | 2.37 | 0.461 | 1.3 | 0.352 | 1.19
12 | COc1cc(NN2C(C(O)c3ccco3)C=CC3C(=O)N(C)C(=O)C32)cc(OC)c1OC (stereo not given) | 0.593 | 0.319 (inactive) | 0.313 | 0.267 | 0.738 | 0.815 | -0.0901 | 0.633 | 0.861 | 0.215
13 | Cc1ccc(NN2C(C(O)c3c(F)cccc3Cl)C=CC3C(=O)N(C4CCCCC4)C(=O)C32)cc1 (stereo not given) | 0.979 | 0.788 (inactive) | 0.102 | 0.174 | 0.489 | 2.38 | -0.0134 | 1.25 | -0.804 | 1.19
14 | C=CCN1Cc2ccccc2[C@@H]2OC(c3ccc(OCCCO)cc3)=N[C@]2(CC=C)C1=O | -0.187 | 1.79 (inactive) | 0.43 | 0.147 | 0.544 | 3.16 | 0.585 | 1.22 | 1.44 | 1.1
15 | O=C(O)[C@@H]1C[C@@H]2C(=O)N3CCC[C@H]3C(=O)N2[C@@H]1c1ccc(O)cc1 | -0.0352 | 0.309 (inactive) | 0.0927 | -0.0126 | 0.579 | 0.538 | 0.619 | 0.721 | 0.931 | 0.878
16 | O=C(c1ccccc1)N1C(=O)[C@]2(Cc3ccccc31)N=C(c1ccc(OCCCO)cc1)O[C@@H]2c1ccccc1 | 0.462 | -0.129 (inactive) | 0.0691 | -0.0928 | 0.204 | 2.7 | 0.356 | 1.29 | 0.371 | 1.13
17 | COc1cc(NN2C(C(O)c3cc(OC)c(OC)c(OC)c3)C=CC3C(=O)N(C)C(=O)C32)cc(OC)c1OC (stereo not given) | 1.03 | 0.328 (inactive) | 0.499 | -0.0028 | 0.67 | 2.77 | 0.0495 | 1.23 | 0.0976 | 0.894

Row | Compound | composite z-score (Albumin (Bos taurus)) | composite Z-score [1] | composite z-score [2] | composite z-score [3] | composite z-score [4] | composite z-score [5] | composite z-score [6] | composite z-score (Sam68 (KHDRBS1)) | composite z-score [7] | composite z-score [8]
18 | O=C1NC(=O)C2C1C=CC(C(O)c1ccco1)N2Nc1ccc(Cl)cc1Cl (stereo not given) | 0.78 | 0.731 (inactive) | -0.0967 | -0.153 | 0.794 | 1.28 | 0.317 | -0.0532 | 0.167 | 0.321
19 | CCCCCC1=C2CNC(C)(C(=O)OC)C=C2C(C)C1=O (stereo not given) | 0.673 | 0.239 (inactive) | -0.0716 | 0.0414 | 0.839 | 1.18 | 0.947 | -0.868 | -0.409 | -1.51
20 | [N-]=[N+]=Nc1ccccc1[C@@H]1OC(c2ccc(OCCCO)cc2)=N[C@]1(Cc1ccccc1)C(=O)O | 0.893 | 0.008 (inactive) | 0.136 | -0.0068 | 0.62 | 1.23 | -0.25 | 1.3 | 0.155 | 0.665
21 | C=CCN1C(=O)[C@]2(CCS(=O)(=O)c3ccccc3)N=C(c3ccc(OCCCO)cc3)O[C@@H]2c2ccccc21 | 0.8 | -0.0072 (inactive) | 0.177 | -0.112 | 0.594 | 3.23 | 1.31 | 1.31 | 1 | 1.17
22 | COc1cc(OC)c(C(O)C2C=CC3C(=O)N(Cc4ccccc4)C(=O)C3N2n2cnnc2)cc1Br (stereo not given) | 0.725 | -0.395 (inactive) | 0.056 | -0.0398 | 0.377 | 1.64 | 0.953 | 1.2 | -1.15 | 0.756
23 | CC(C)N1CC=CC23O[C@@H]4C=CCCOC(=O)C4[C@H]2C(=O)N(CCCO)[C@@H]3C1=O (stereo not given in full) | -0.682 | -0.472 (inactive) | -0.112 | -0.0995 | 0.734 | -0.192 | 0.303 | 0.334 | -0.347 | -0.0639
24 | N[C@@H](Cc1ccccc1)C(=O)NCc1cn(Cc2ccccc2)nn1 | -0.337 | 0.961 (inactive) | -0.0656 | -0.101 | 0.431 | -0.276 | -0.0884 | -0.341 | 0.849 | -0.0527
25 | C=C(/C(=C/C[C@H](OC(=O)c1ccncc1)c1ccc(CO)o1)c1cnc2ccccc2c1)C(C)C | 0.702 | -0.55 (inactive) | 0.169 | -0.0216 | 0.902 | 0.75 | -0.159 | 1.12 | 0.684 | 1.11
26 | COc1ccc(C(=O)Nc2ccc(CN3C(=O)[C@]4(O[C@H](CC(=O)N5Cc6ccccc6C[C@H]5CO)[C@@H]([Si](C)(C)c5ccc(OC)cc5)[C@@H]4C)c4ccccc43)cc2)cc1 | -0.254 | -0.236 (inactive) | -0.0377 | -0.0995 | 0.151 | 1.1 | 0.0688 | 1.17 | 1.14 | 0.67
27 | NCCCCCNC(=O)[C@@H]1C[C@@H]2C(=O)N[C@@H](CCCCN)C(=O)N2[C@@H]1c1ccc(O)cc1 | -0.321 | 0.562 (inactive) | 0.353 | -0.0162 | 0.635 | 2.38 | 0.103 | 1.3 | 1.38 | 1.15
28 | O=C(NCCN1CCOCC1)[C@@H]1c2ccccc2C(=O)N(Cc2ccccc2Cl)[C@H]1c1ccc(CO)cc1 | -0.281 | 0.239 (inactive) | -0.224 | -0.0986 | 0.667 | 0.0465 | 1.67 | -0.721 | -0.761 | -1.19
29 | CCCC=C(CCC)[C@@H](NP(=O)(c1ccccc1)c1ccccc1)c1ccc(-c2ccccc2)cc1 | 0.91 | 0.439 (inactive) | 0.36 | 0.0117 | 0.561 | 2.52 | 0.272 | 1.34 | -0.465 | 1.09
30 | Cc1ccc(S[C@]2(C(=O)O)CC(=O)N(C3CCCCC3)[C@@H]2c2ccc(CO)cc2I)cc1 | 0.905 | 0.258 (inactive) | 0.175 | -0.013 | 0.331 | 2.84 | 1.01 | 1.29 | -0.565 | 1.02
31 | COCCOC(=O)N1C(=O)[C@@]2(c3cc(C#CC4=CCCCC4)ccc31)[C@H](C(=O)Nc1nc3ccccc3s1)[C@H]1C(=O)O[C@H](c3ccccc3)[C@H](c3ccccc3)N1[C@@H]2c1ccc(O)cc1 | 0.817 | 2.58 (inactive) | -0.0279 | -0.166 | 0.661 | 1.68 | 0.61 | 1.31 | 0.408 | 1.18
32 | CCCCCN1CC=CC23O[C@@H]4/C=C\CCCOC(=O)C4[C@H]2C(=O)N(C(C)CO)[C@@H]3C1=O (stereo not given in full) | 0.356 | 0.0199 (inactive) | -0.427 | -0.169 | 0.839 | 0.626 | -0.0467 | 0.0008 | -1.14 | -0.734
33 | CCCNC(=O)[C@@]1(Sc2ccc(C)cc2)CC(=O)N(C2Cc3ccccc3C2)[C@@H]1c1ccc(CO)cc1I | -0.533 | -0.0764 (inactive) | 0.606 | -0.0186 | 0.427 | 0.807 | 0.702 | 0.95 | 0.378 | -0.162
34 | CC[C@@H]1C=C(C(=O)O)[C@H](c2ccc(C#N)cc2)N1S(=O)(=O)c1ccc(C)cc1 | 0.173 | 0.474 (inactive) | -0.0077 | -0.046 | 0.838 | 3.03 | 1.44 | 1.09 | -1.52 | 0.91
